Source: PubChem BioAssay
p97 inhibitor – inhibitors of human p97 ATPase; P55072; recombinant p97 ATPase, Kinase-Glo ATP luminescence, 3 h; inhibition, % at 8 µM; 220,000 tested, 0.42% active; AID 1481; in the data active = inhibition above about 15%
UBC9 SUMO inh – SUMOylation inhibition. inhibition, % at 35 µM. P63279. 290,000 tested, 0.36% active. HTRF SUMOylation assay, SAE1/SAE2 + UBC9, in vitro; in the data active = inhibition above about 50%, passing the limit was not always enough
Redox H2O2 prof – compounds producing H2O2 with reducing agent – biochemical, NIH compound library profiling, artefact control for MLSCN library redox annotation, primary screen | 200,000 tested, 0.03% active | DTT-dependent redox cycling H2O2, phenol red/HRP absorbance; 100% = 100 µM peroxide control, 0% = buffer | activation, % at 10 µM;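 active = activation of at least 50% relative to the plate's high and low controls in the primary single-dose screen; inactive = activation below 50%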;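 note: compound incubated with DTT at 0.8 mM final as the reducing agent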
Furin inh – human furin inhibition. purified furin, fluorogenic substrate cleavage. inhibition, % at 20 µM or 30 µM. AID 463115. P09958. 220,000 tested, 0.061% active; in the data active = inhibition above about 25%
Target sequence (P09958 108-714 limits assumed): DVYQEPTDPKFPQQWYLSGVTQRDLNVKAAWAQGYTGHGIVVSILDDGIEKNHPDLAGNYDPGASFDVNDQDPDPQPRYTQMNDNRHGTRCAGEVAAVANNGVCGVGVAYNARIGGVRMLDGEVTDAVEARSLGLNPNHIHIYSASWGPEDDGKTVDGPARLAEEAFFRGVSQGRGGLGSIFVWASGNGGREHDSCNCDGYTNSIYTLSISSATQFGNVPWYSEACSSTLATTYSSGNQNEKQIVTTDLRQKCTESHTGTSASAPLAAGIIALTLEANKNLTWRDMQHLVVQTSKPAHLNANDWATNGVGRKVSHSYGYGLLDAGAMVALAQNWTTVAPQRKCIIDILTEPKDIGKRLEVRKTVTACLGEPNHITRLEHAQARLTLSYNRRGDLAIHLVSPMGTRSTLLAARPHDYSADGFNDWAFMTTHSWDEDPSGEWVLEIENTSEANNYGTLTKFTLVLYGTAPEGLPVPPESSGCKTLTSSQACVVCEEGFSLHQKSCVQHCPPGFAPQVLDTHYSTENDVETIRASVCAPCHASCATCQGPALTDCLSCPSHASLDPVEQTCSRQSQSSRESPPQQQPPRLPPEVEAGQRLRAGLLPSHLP
FAS-TE inh – FAS thioesterase (human) inhibition. recombinant FAS-TE, OMFH fluorogenic substrate, fluorescence endpoint. inhibition, % at 15 µM. AID 602261. P49327. 360,000 tested, 0.67% active;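 active = compounds whose normalised, plate-corrected inhibition of enzyme fluorescence in the single-dose primary screen is 50% or more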
PKD1 kinase inh – inhibitors of human PKD1 kinase. 200,000 tested, 0.056% active. PKD1 kinase fluorescence polarization assay. AID 797. Q15139. inhibition, % (concentration not given with the values); in the data active = inhibition above about 50%
FAS-TE conf – confirmation of human fatty acid synthase thioesterase inhibitors; shares compounds with FAS-TE inh; recombinant FAS-TE, OMFH fluorogenic substrate, fluorescence; inhibition, % at 15 µM; 2,300 tested, 45% active;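 active = compounds inhibiting the enzyme by at least 50% at 15 µM in any one of the replicates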
A number is an active result; - = inactive; . = not tested or not shown. Most compounds without a hit are left out; they make up all but 1.2% or so of the library.

SMILES	p97 inhibitor	UBC9 SUMO inh	Redox H2O2 prof	Furin inh	FAS-TE inh	PKD1 kinase inh	FAS-TE conf
COc1ccc(C2CC(c3cccs3)=NN2C(=O)CSc2nc(=O)n3cc(C)ccc3n2)cc1 (configuration not stated)	.	.	.	.	53	.	-
CCCCOc1ccc(S(=O)(=O)N2CCN(c3ccc(N4CCN(CC)CC4)nn3)CC2)cc1	.	.	.	.	60	.	-
CCOc1ccc(S(=O)(=O)N2CCN=C2c2ccccc2)c(C)c1C	.	-	.	.	-	.	.
NC(=O)c1csc(-c2ccncc2)n1	-	-	-	-	-	-	.
COc1ccc(/C=N/Nc2cc(C)nc(N3CCOCC3)n2)c(OC)c1	-	-	.	-	-	.	.
O=C(COc1ccc(Cl)cc1)Nc1ccccc1Cl	.	-	.	.	-	.	.
Cc1ccc(C)c(CN2C(=O)c3ccccc3S(=O)c3ccc(C(=O)N4CCN(c5ccccn5)CC4)cc32)c1 (configuration not stated)	-	-	-	-	72	-	-
O=C1NC(Cc2ccc(O)cc2)c2nc3ccc(Cl)cc3c(=O)n2-c2cc3ccccc3cc21 (configuration not stated)	.	.	.	.	-	.	.
O=C1/C(=N/n2cnnc2)c2ccccc2N1Cc1ccccc1	-	-	-	-	.	-	.
COC(=O)c1ccccc1NC(=O)c1nc(S(=O)(=O)Cc2ccccc2)ncc1Cl	.	-	.	.	54	.	-
O=C(N/N=C/c1coc2ccc(Cl)cc2c1=O)c1ccc(O)cc1	.	-	.	.	65	.	37
O=C(Nc1ccc(Cl)cc1)c1csc(-c2ccccc2)n1	-	-	-	-	61.3	-	58.8
CC1=NN(CCC#N)C(=O)/C1=C/c1ccc(N(C)C)cc1	-	-	-	-	-	-	.
CCOc1ccccc1NC(=O)c1nc(S(=O)(=O)Cc2cccc(C)c2)ncc1Cl	.	-	.	.	58	.	48
COc1ccc(NC(=O)COC(=O)c2cc(C)oc2C)c([N+](=O)[O-])c1	.	.	.	.	-	.	.
c1ccc2c(c1)ncc1cccn12	-	-	-	-	-	-	.
Cc1cc(C)c(C#N)c(SCS(=O)Cc2ccc(Cl)cc2)n1 (configuration not stated)	-	-	-	-	69.4	-	70.7
CCCCNC(=O)Oc1ccc(C(=O)N2c3ccccc3NC(=O)C2C)cc1 (configuration not stated)	.	-	.	.	-	.	.
COc1ccc(C(=O)Nc2ccccc2N2CCCCC2)cc1[N+](=O)[O-]	-	-	-	-	57.4	-	-
CCc1cccc(NS(=O)(=O)c2ccc3c(c2)N(C)CCO3)c1	.	.	.	.	-	.	.
COc1ccc(NC(=O)C(=O)N/N=C/c2cc(C)n(-c3cccc(Cl)c3Cl)c2C)c(OC)c1	-	-	-	-	63	-	-
C[C@H](CO)N1C[C@H](C)[C@@H](CN(C)C(=O)Nc2ccccc2)Oc2c(NC(=O)Nc3ccc(C(F)(F)F)cc3)cccc2C1=O	.	.	.	.	83	.	92
O=C(COc1ccc2c(-c3ccccc3)cc(=O)oc2c1)N[C@@H](Cc1c[nH]c2ccc(O)cc12)C(=O)O	.	-	.	.	74.2	.	70.0
COc1ccc(S(=O)(=O)N2CC=C(c3ccccc3)CC2)cc1OC	.	.	.	.	-	.	.
O=[N+]([O-])c1ccc2ncnc(N3CCN(Cc4ccc5c(c4)OCO5)CC3)c2c1	.	-	.	.	81.7	.	86.6
SMILES	p97 inhibitor	UBC9 SUMO inh	Redox H2O2 prof	Furin inh	FAS-TE inh	PKD1 kinase inh	FAS-TE conf
Cc1nc(Sc2ccc(Cl)cc2)c(C#N)c(C)c1[N+](=O)[O-]	-	-	.	-	63.6	.	-
CCc1nc2c(OCC(=O)c3ccc(Cl)cc3Cl)cccn2c1N(C=O)Cc1ccc(OC)cc1	.	.	.	.	-	.	.
CC(NC(=O)c1ccc([N+](=O)[O-])cc1Cl)C1CC2CCC1C2 (configuration not stated)	.	-	.	.	57.2	.	65.9
C[C@@H]1CN([C@H](C)CO)C(=O)CCCn2cc(nn2)CO[C@H]1CN(C)C(=O)Nc1ccccc1	.	.	.	.	-	.	.
CCc1nc2c(OCCOc3ccc(F)cc3)cccn2c1N(C=O)Cc1ccc(OC)cc1	.	.	.	.	-	.	.
CC1(c2nnc(-c3cccc(Cl)c3)o2)CC(c2ccccc2)=NO1 (configuration not stated)	.	.	.	.	-	.	.
CC(NC(=O)COC(=O)c1cc(NS(=O)(=O)c2ccc(Cl)c([N+](=O)[O-])c2)ccc1O)C1CC2CCC1C2 (configuration not stated)	-	-	-	-	53.0	-	50.8
O=S(=O)(Nc1ccc2c(c1)OCCO2)c1ccc2oc3ccccc3c2c1	-	-	-	-	62	-	47
COc1cccc(CNc2cccc3cccnc23)c1O	-	-	-	-	-	-	.
O=C1NC(Cc2ccccc2)c2nc3ccc(F)cc3c(=O)n2-c2cc3ccccc3cc21 (configuration not stated)	.	.	.	.	80	.	-
O=C(OCc1cccc(Cl)c1)c1cc([N+](=O)[O-])ccc1N1CCOCC1	.	.	.	.	59	.	-
O=C(Nc1ccc2c(c1)OCCO2)C(c1cc2ccccc2o1)N1CCN(c2ccc(F)cc2)CC1 (configuration not stated)	.	.	.	.	-	.	.
COc1cccc(C2c3c(C)nn(-c4ccc([N+](=O)[O-])cc4)c3N=C3C(=O)Nc4ccccc4N32)c1 (configuration not stated)	-	-	-	-	71.8	-	-
